Inconclusive results are not listed. Calls of active or inactive are those of the source. The call rests on the fitted dose curve; in most records, active means well fitted curve in the direction sought with a large enough effect; inconclusive means small, poorly fitted or top-dose-only effect, or another doubt; inactive means no such curve, though single readings can be large; an effect the other way counts as inactive or inconclusive.
Experiments:
[1] = qHTS to identify inhibitors of the type 1 interferon - major histocompatibility complex class I in skeletal muscle: primary screen against the NCATS Pharmaceutical Collection (AID 1347407);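 further: luminescence of HiBiT knocked into endogenous HLA-B as interferon-induced MHC class I level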; further: potency means the concentration at half of the fitted maximal effect
Procedure, shortened: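 Luminescence from HiBiT-tagged endogenous HLA-B*08:01 served as the read-out of IFN-beta-induced MHC class I in CRISPR-engineered C25cl48 myoblasts. Cells received 4 ng/ml IFN-beta plus compound (high final 46 uM, […]) for 24 h.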

[2] = molecular target: Protein phosphatase 1D (Homo sapiens) (UniProt O15297); experiment: Rhodamine-PBP qHTS Assay for Modulators of WT P53-Induced Phosphatase 1 (WIP1) (AID 1347425)
Chain of Protein phosphatase 1D (Homo sapiens) (O15297 whole entry, looked up): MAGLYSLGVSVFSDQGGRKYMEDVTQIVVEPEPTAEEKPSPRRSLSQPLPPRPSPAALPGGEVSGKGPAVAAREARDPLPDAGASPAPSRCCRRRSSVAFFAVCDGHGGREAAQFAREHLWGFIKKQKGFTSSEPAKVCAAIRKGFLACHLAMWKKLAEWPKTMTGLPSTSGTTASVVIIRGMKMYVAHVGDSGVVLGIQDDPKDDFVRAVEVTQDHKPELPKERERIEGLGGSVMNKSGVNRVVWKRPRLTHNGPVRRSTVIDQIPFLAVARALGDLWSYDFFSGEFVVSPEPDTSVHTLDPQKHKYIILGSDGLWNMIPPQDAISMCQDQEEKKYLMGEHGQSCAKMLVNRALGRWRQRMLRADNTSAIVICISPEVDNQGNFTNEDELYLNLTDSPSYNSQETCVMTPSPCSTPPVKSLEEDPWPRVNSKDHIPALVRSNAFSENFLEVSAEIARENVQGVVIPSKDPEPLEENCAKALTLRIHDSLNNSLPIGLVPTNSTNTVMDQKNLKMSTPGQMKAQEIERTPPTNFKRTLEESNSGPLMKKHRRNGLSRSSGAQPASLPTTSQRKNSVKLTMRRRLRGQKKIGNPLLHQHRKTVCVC
Procedure, shortened: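 Steps: enzyme with Rh-PBP sensor and compounds, room-temperature incubation of 1 hr, baseline read, addition of VEPPL-pS-QETFS (10 uM final), kinetic fluorescence reads at 525/598 nm. Activity equals final minus baseline signal.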

[3] = molecular target: Calcium and integrin-binding protein 1 (Homo sapiens) (UniProt Q99828); experiment: Primary qHTS for Identification of Calcium Integrin Binding Protein 1 (CIB1) Competitor (AID 1508620); further: potency means the concentration at half of the fitted maximal effect
Chain of Calcium and integrin-binding protein 1 (Homo sapiens) (Q99828 whole entry, looked up): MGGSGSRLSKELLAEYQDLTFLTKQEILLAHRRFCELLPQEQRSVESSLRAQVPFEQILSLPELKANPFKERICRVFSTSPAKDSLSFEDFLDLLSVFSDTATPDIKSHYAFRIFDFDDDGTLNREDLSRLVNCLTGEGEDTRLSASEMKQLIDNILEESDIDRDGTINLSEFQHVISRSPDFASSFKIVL
Procedure, shortened: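 Fluorescence polarization competition: CIB1-GST (1 uM final) preincubated with compound 15 min at room temperature, then FITC-labeled alphaIIb peptide (100 nM final) added for another 15 min. Polarization read at Ex 480/Em 540.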

[4] = Primary qHTS for inhibitors of La Crosse Virus (LACV) - induced cell death in SH-SY5Y cells (AID 1508616);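 further: top concentration of the series differs between compounds; higher means more rescue of cells from virus-induced death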
Procedure, shortened: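 Cytopathicity rescue screen: compounds pinned onto SH-SY5Y cells, which are then infected with LACV (MOI 0.01) and held 6 days at 37C. Percent activity is scaled between infected DMSO control and uninfected DMSO control.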

[5] = qHTS for inhibitors of adenylyl cyclases using a fission yeast platform: a pilot screen against the NCATS LOPAC library (AID 1347410)
Procedure, shortened: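 Fission yeast qHTS: CHP2027 cells (AC9-GNAS-PDE4D2, fbp1-GFP), 5x10^6 cells/mL working density, EMM + His/Lys/Ura; LOPAC at up to 57 µM final; 18 h dark, 30C; GFP by laser cytometry. DPI positive control, DMSO vehicle.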

[6] = Validation qHTS assay for inhibitors of Activation Induced Cytidine Deaminase (AID): UDG Counterscreen signal (AID 1347427)
Procedure, shortened: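 Fluorescence at 560 nm excitation, 665 nm emission reports UDG signal after 250 mM NaOH (2x) addition and 30 min. Enzymes (AID 1 uM, UDG 2 U/mL, at 4/3x) preincubated 10 min with compound, then 4 h with 4x 250 nM DJC20/DJC23 substrate at room temperature.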

[7] = molecular target: Single-stranded DNA cytosine deaminase (Homo sapiens) (UniProt Q9GZX7); experiment: Validation qHTS assay for inhibitors of Activation Induced Cytidine Deaminase (AID): AID signal (AID 1347429)
Chain of Single-stranded DNA cytosine deaminase (Homo sapiens) (Q9GZX7 whole entry, looked up): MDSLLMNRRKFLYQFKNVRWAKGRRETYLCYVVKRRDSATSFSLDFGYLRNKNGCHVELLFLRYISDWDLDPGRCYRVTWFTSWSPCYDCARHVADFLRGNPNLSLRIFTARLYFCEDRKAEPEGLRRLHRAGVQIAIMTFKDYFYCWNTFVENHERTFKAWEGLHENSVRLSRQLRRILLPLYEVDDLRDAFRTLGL
Procedure, shortened: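 AID+UDG coupled FRET deamination; cpds up to 114 uM final; DJC20/DJC23 substrate, 4 hr RT; NaOH stop, 30 min RT; read Ex 540/Em 590.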

[8] = molecular target: Calcium and integrin-binding protein 1 (Homo sapiens) (UniProt Q99828); experiment: Validation qHTS for Identification of Calcium Integrin Binding protein 1 (CIB1) Competitor (AID 1508618)
Procedure, shortened: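 In this qHTS validation, the LOPAC set (up to 114 uM) was tested for blocking CIB1 binding to a fluorescein-tagged alphaIIb peptide, with FP detection at 480/540 nm.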

[9] = qHTS to identify inhibitors of the type 1 interferon - major histocompatibility complex class I in skeletal muscle: primary screen against the NCATS Mechanism Interrogation Plate v5.0 (MIPE) Libary (AID 1347411); further: nearly all actives have a fitted effect of over 65% in size
Procedure, shortened: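 HLA-B HiBit myoblasts, dexamethasone-free medium + 4 ng/ml IFN-b, 24 h compound, 11-pt 1:3 from 46 uM final. Readout: Nano-Glo HiBiT lytic luminescence after 10 min lysis, RT.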

[10] = molecular target: Protein phosphatase 1D (Homo sapiens) (UniProt O15297); experiment: RapidFire Mass Spectrometry qHTS Assay for Modulators of WT P53-Induced Phosphatase 1 (WIP1) (AID 1347424);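 further: amount of dephosphorylated VEPPL-S-QETFS peptide product formed by WIP1; series mostly up to about 63 µM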
Procedure, shortened: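 Mass-spectrometric measurement of dephosphorylated peptide after a 5 min room-temperature reaction of 10 nM WIP1 with 2 uM phosphopeptide, following 1 h compound preincubation in 30 mM MgCl2 buffer.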

Measured: Potency

CC(=O)N(CC(=O)N(C)C)c1ccccc1
inactive: [1] | [2] | [3]

CSc1ccc(/C=C2/C(C)=C(CC(=O)O)c3cc(F)ccc32)cc1
inactive: [1] | [4]

C/C(=C(/OCCOc1ccc(Cl)cc1)c1ccc(Cl)cc1Cl)n1ccnc1
inactive: [1] | [2] | [3]

Cc1ccc(C(C)OC(=O)C2(C)CCC(C(=O)O)C2(C)C)cc1 (stereo unspecified)
inactive: [1] | [2] | [4] | [3]

CC(=O)c1ccc(O)c(C(N)=O)c1
inactive: [1] | [2] | [4] | [3]

CCCCOCCOC(=O)c1cccnc1
inactive: [1] | [2] | [3]

CCCCCCCCCCCCCCCC[N+](C)(C)Cc1ccccc1
active: [1] 23.6 µM
inactive: [2] | [4] | [3]

COc1ccc(-n2nc(CCC(=O)N(C)O)cc2-c2ccc(Cl)cc2)cc1
inactive: [1] | [2] | [3]

CCc1cccc2c(CCO)c[nH]c12
inactive: [1] | [2] | [4] | [3]

C[C@H]1C[C@H](O)c2ccsc2S1(=O)=O
inactive: [1] | [2] | [4] | [3]

C/C(=N\O)[C@@H](C)NCC(C)(C)CN[C@H](C)/C(C)=N/O
inactive: [1] | [2] | [4] | [3]

OCCc1ccccc1
inactive: [1] | [2] | [4] | [3]

CC(C)C(=O)Nc1cccc(C(F)(F)F)c1
inactive: [1] | [2] | [3]

CCC1(c2cnc[nH]2)Cc2ccccc2C1
inactive: [1] | [2] | [4] | [3]

Cc1cc(O)c2c(O)c3c(O)cccc3cc2c1
inactive: [1] | [4] | [3]

O=C(CO)[C@@H](O)[C@H](O)[C@@H](O)CO
inactive: [1] | [2] | [4] | [3]

CCOC(=O)OCC/C(SC(=O)OCC)=C(\C)N(C=O)Cc1cnc(C)nc1N
inactive: [1] | [2] | [4] | [3]

CSCC[C@H](NC(=O)[C@H](Cc1c[nH]c2ccccc12)NC(=O)CCNC(=O)OC(C)(C)C)C(=O)N[C@@H](CC(=O)O)C(=O)N[C@@H](Cc1ccccc1)C(N)=O
inactive: [1] | [2] | [4] | [3]

Cc1ccc(Cl)c(OCC(O)CNC(C)(C)C)c1 (stereo unspecified)
inactive: [1] | [2] | [4] | [3]

Cc1c(F)cc2c(=O)c(C(=O)O)cn3c2c1CCC3C (stereo unspecified)
inactive: [1] | [2] | [3]

CCCCCCCC(=O)[O-].CCCCCCCC(=O)[O-].[Zn+2]
inactive: [1] | [4]

COC(=O)[C@H]1[C@H]2C[C@@H]3c4[nH]c5cc(OC)ccc5c4CCN3C[C@H]2C[C@@H](OC(=O)/C=C/c2ccc(O)c(OC)c2)[C@@H]1OC
inactive: [1] | [2] | [4] | [3]

c1ccc(C(O[C@H]2CCCN(CCc3ccc4c(c3)OCO4)C2)c2ccccc2)cc1
inactive: [1] | [2] | [4] | [3]

C#Cc1ccc(-c2ccccc2F)cc1
inactive: [1] | [2] | [4] | [3]

CCOC(=O)N1CCC(Nc2ccc(Cl)cc2N)CC1
inactive: [1] | [2] | [4] | [3]

C=CCNc1nc(NCC=C)nc(N2CCN(C(c3ccc(F)cc3)c3ccc(F)cc3)CC2)n1
inactive: [1] | [2] | [4] | [3]

CC(C)Cc1ccc(C(C)C(=O)OCc2ccccn2)cc1 (stereo unspecified)
inactive: [1] | [2] | [4] | [3]

COc1ccc(OC(=O)N(CC(=O)O)Cc2ccc(OCCc3nc(-c4ccccc4)oc3C)cc2)cc1
inactive: [1] | [4] | [3]

C[C@@H](O[C@H]1OCCN(Cc2n[nH]c(=O)[nH]2)[C@H]1c1ccc(F)cc1)c1cc(C(F)(F)F)cc(C(F)(F)F)c1
inactive: [1] | [4] | [3]

OCc1c[nH]c2ccccc12
inactive: [1]

COc1cccc2c1[C@@H]1CN(CCCCn3c(=O)[nH]c4c(sc5ncc(-c6ccccc6)nc54)c3=O)C[C@@H]1CO2
inactive: [5] | [6] | [7] | [8]

CNC[C@H](O)[C@@H](O)[C@H](O)[C@H](O)CO
inactive: [9]

CCC1=C[C@@H]2CN(C1)Cc1c([nH]c3ccccc13)[C@@](C(=O)OC)(c1cc3c(cc1OC)N(C)[C@H]1[C@@](O)(C(=O)OC)[C@H](OC(C)=O)[C@]4(CC)C=CCN5CC[C@]31[C@@H]54)C2
inactive: [9]

Nc1c[n+](N2CCOCC2)no1
inactive: [2] | [3]

CCc1cc2cc(OC)c(OC)cc2c(Cc2ccccc2)n1
inactive: [10] | [2] | [3]

O=c1[nH]sc2cc(Cl)ccc12
inactive: [10] | [2]
active: [3] 3.55 µM

C[C@]12CCC(=O)C=C1CC[C@@H]1[C@@H]2[C@@H](O)C[C@@]2(C)[C@H]1CC[C@]2(O)C(=O)COC(=O)CCC(=O)O
inactive: [10] | [2] | [4] | [3]

N#C/C(=C1/SC[C@@H](c2ccc(Cl)cc2Cl)S1)n1ccnc1
inactive: [10] | [4] | [3]

Cc1cccc(C)c1NC(=O)c1cc(S(N)(=O)=O)c(Cl)cc1O
inactive: [10] | [2] | [3]

O=C1NCCN1CCN1CCC(c2cn(-c3ccc(F)cc3)c3ccc(Cl)cc23)CC1
inactive: [10] | [2] | [4] | [3]

Nc1ccc([N+](=O)[O-])c(C(F)(F)F)c1
inactive: [10] | [2] | [4] | [3]
